What all share (conditions): mRNA level, 48 h; actives raise or lower the signal
Read-out in test [1]: Glutathione S-transferase M3 (GSTM3), GSTM3 (gene 2947)
Put plainly: LTEA_HepaRG_GSTM3: Life Technologies and Expression Analysis (LTEA) Assay for Glutathione S-transferase M3 (GSTM3) using HepaRG (AID 2283501). The procedure, abridged:
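Expression of GSTM3 is determined by qRT-PCR in human liver HepaRG cells treated 48 h with an 8-point half-log range from 100 uM in 0.5% DMSO.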

Read-out in test [2]: Heat shock 70 kDa protein 1 (HSPA1A), gene 3303
As to the kind of experiment: LTEA_HepaRG_HSPA1A: Life Technologies and Expression Analysis (LTEA) Assay for Heat shock 70 kDa protein 1 (HSPA1A) using HepaRG (AID 2283502). The procedure, abridged:
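Cells were plated and cultured for 48 h, then switched to serum-free induction medium. Chemicals were added at eight half-log concentrations up to 100 uM for 48 h. RNA was then isolated and HSPA1A measured by qRT-PCR with bidirectional curve fitting against DMSO.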

Read-out in test [3]: Hypoxia-inducible factor 1-alpha (Homo sapiens) (UniProt Q16665)
As to the kind of experiment: LTEA_HepaRG_HIF1A: Life Technologies and Expression Analysis (LTEA) Assay for Hypoxia-inducible factor 1 (HIF1A) Trancription factor using HepaRG (AID 2283503). The procedure, abridged: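 HIF1A transcript level read by qRT-PCR (ACTB, GAPDH, POLR2A normalization) after 48 h chemical exposure of HepaRG cultures. Eight half-log concentrations, top 100 uM, 0.5% DMSO vehicle, duplicates; bidirectional curve fit against DMSO baseline.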

Read-out in test [4]: 3-Hydroxy-3-Methylglutaryl-CoA Synthase 2 (HMGCS2), HMGCS2 (gene 3158)
As to the kind of experiment: LTEA_HepaRG_HMGCS2: Life Technologies and Expression Analysis (LTEA) Assay for 3-Hydroxy-3-Methylglutaryl-CoA Synthase 2 (HMGCS2) using HepaRG (AID 2283504). The procedure, abridged: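 This steatosis marker was read as HMGCS2 mRNA change in HepaRG cells treated 48 h with up to 100 uM chemical. Normalisation used housekeeping genes; activity in either direction was fitted relative to 0.5% DMSO vehicle.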

Read-out in a further test: HGF (gene 3082)
As to the kind of experiment: LTEA_HepaRG_HGF: Life Technologies and Expression Analysis (LTEA) Assay for Hepatocyte Growth Facto (HGF) using HepaRG (AID 2283505). The procedure, abridged:
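Using HepaRG monolayers kept in 0.5% DMSO, chemicals were tested in duplicate over eight half-log concentrations from 100 uM for 48 h. Endpoint: HGF mRNA change relative to DMSO, normalized to ACTB/GAPDH/POLR2A.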

Read-out in test [5]: Insulin Like Growth Factor 1 (IGF1), IGF1 (gene 3479)
Put plainly: LTEA_HepaRG_IGF1: Life Technologies and Expression Analysis (LTEA) Assay for Insulin Like Growth Factor 1 (IGF1) using HepaRG (AID 2283506). The method, boiled down:
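Cells are thawed, plated and cultured 48 h, then exposed in duplicate to chemical (highest 100 uM, half-log steps, 0.5% DMSO) for another 48 h. Total RNA is analysed by Fluidigm qRT-PCR for IGF1 expression relative to vehicle.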

Read-out in test [6]: Intercellular Adhesion Molecule 1 (ICAM1), ICAM1 (gene 3383)
Put plainly: LTEA_HepaRG_ICAM1: Life Technologies and Expression Analysis (LTEA) Assay for Intercellular Adhesion Molecule 1 (ICAM1) using HepaRG (AID 2283507). The method, boiled down:
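Using the human liver line HepaRG, compounds are tested in duplicate over 48 h at concentrations up to 100 uM. Expression is determined by TaqMan qRT-PCR, normalized to endogenous controls, and analysed relative to 0.5% DMSO vehicle.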

Read-out in test [7]: Insulin-like growth factor-binding protein 1 (IGFBP1), IGFBP1 (gene 3484)
Put plainly: LTEA_HepaRG_IGFBP1: Life Technologies and Expression Analysis (LTEA) Assay for Insulin-like growth factor-binding protein 1 (IGFBP1) using HepaRG (AID 2283508). The procedure, abridged: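 HepaRG, 48 h, 8 conc. (max 100 uM, half-log), duplicates, 0.5% DMSO. Readout: TaqMan qRT-PCR, ACTB/GAPDH/POLR2A normalisation. Fit: bidirectional vs DMSO.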

Read-out in test [8]: Interleukin 6 (IL6), IL6 (gene 3569)
Put plainly: LTEA_HepaRG_IL6: Life Technologies and Expression Analysis (LTEA) Assay for Interleukin 6 (IL6) using HepaRG (AID 2283509). The method, boiled down: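 Changes in IL6 mRNA, up or down relative to 0.5% DMSO controls, were derived from concentration-response curves in human HepaRG cells treated for 48 h at up to 100 uM, with ACTB, GAPDH and POLR2A as normalizers.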

Read-out in test [9]: Interleukin 6 Receptor (IL6R), IL6R (gene 3570)
Put plainly: LTEA_HepaRG_IL6R: Life Technologies and Expression Analysis (LTEA) Assay for Interleukin 6 Receptor (IL6R) using HepaRG (AID 2283510). The procedure, abridged: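 Cells were thawed, plated and cultured 48 h, then medium was changed to serum-free induction medium. Chemicals were added in duplicate (100 uM top, half-log steps, 0.5% DMSO) for 48 h. Lysates were analyzed by qRT-PCR for IL6R expression.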

Read-out in test [10]: Potassium channel subfamily K member 1 (KCNK1), KCNK1 (gene 3775)
Put plainly: LTEA_HepaRG_KCNK1: Life Technologies and Expression Analysis (LTEA) Assay for Potassium channel subfamily K member 1 (KCNK1) using HepaRG (AID 2283511). The procedure, abridged: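 Human HepaRG cultures receive test chemicals for 48 h in 0.5% DMSO, top concentration 100 uM with half-log dilutions. Induction or suppression of KCNK1 mRNA relative to DMSO is derived by bidirectional fitting of qRT-PCR data.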

Read-out in test [11]: Keratin 19 (KRT19), KRT19 (gene 3880)
Put plainly: LTEA_HepaRG_KRT19: Life Technologies and Expression Analysis (LTEA) Assay for Keratin 19 (KRT19) using HepaRG (AID 2283512). The procedure, abridged: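 Readout is qRT-PCR of KRT19 mRNA, normalized to ACTB, GAPDH and POLR2A, from HepaRG cells treated 48 h with eight-point half-log dilutions topping at 100 uM. Activity in either direction is scored relative to 0.5% DMSO vehicle.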

Read-out in test [12]: JUN Transcription Factor, JUN (gene 3725)
Put plainly: LTEA_HepaRG_JUN: Life Technologies and Expression Analysis (LTEA) Assay for JUN Transcription Factor using HepaRG (AID 2283513). The procedure, abridged: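 Read-out is JUN transcript level by TaqMan qRT-PCR, normalized to ACTB, GAPDH and POLR2A, after 48 h chemical treatment of HepaRG cells. Concentration-response spanned eight half-log points up to 100 uM in 0.5% DMSO.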

Read-out in test [13]: Lipase C (LIPC), LIPC (gene 3990)
As to the kind of experiment: LTEA_HepaRG_LIPC: Life Technologies and Expression Analysis (LTEA) Assay for Lipase C (LIPC) using HepaRG (AID 2283514). The method, boiled down: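 In this multiplexed gene-expression screen, human HepaRG cultures received test chemicals for 48 h across eight concentrations with 100 uM highest, in duplicate. Values reflect LIPC mRNA induction or suppression versus DMSO vehicle, from normalized qRT-PCR.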

Read-out in test [14]: Lipoprotein lipase (LPL), LPL (gene 4023)
Put plainly: LTEA_HepaRG_LPL: Life Technologies and Expression Analysis (LTEA) Assay for Lipoprotein lipase (LPL) using HepaRG (AID 2283515). The method, boiled down: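 Concentration-response testing used half-log steps from 100 uM in 0.5% DMSO on human HepaRG cells, 48 h, duplicate wells. Phenobarbital 1 mM served as induction control; LPL mRNA was normalized to ACTB, GAPDH, POLR2A.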

Read-out in test [15]: MicroRNA 122 (MIR122), gene 406906
Put plainly: LTEA_HepaRG_MIR122: Life Technologies and Expression Analysis (LTEA) Assay for MicroRNA 122 (MIR122) using HepaRG (AID 2283516). Also: the transcript read is the microRNA miR-122. The method, boiled down: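 Human liver HepaRG cultures receive test chemicals for 48 h at eight half-log concentrations from 100 uM. Expression is quantified by qRT-PCR with ACTB/GAPDH/POLR2A normalization and fitted bidirectionally against 0.5% DMSO.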

Read-out in test [16]: matrix metalloproteinase-10 (MMP10), MMP10 (gene 4319)
Put plainly: LTEA_HepaRG_MMP10: Life Technologies and Expression Analysis (LTEA) Assay for matrix metalloproteinase-10 (MMP10) using HepaRG (AID 2283517). The method, boiled down: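 In differentiated HepaRG cultures kept in 0.5% DMSO, test chemicals act for 48 h over an eight-point range with a top dose of 100 uM. Expression is then quantified by TaqMan RT-PCR against ACTB, GAPDH and POLR2A.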

Read-out in a further test: MYC, MYC (gene 4609)
As to the kind of experiment: LTEA_HepaRG_MYC: Life Technologies and Expression Analysis (LTEA) Assay for MYC using HepaRG (AID 2283518). The procedure, abridged:
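Expression changes were scored by TaqMan qRT-PCR with ACTB, GAPDH and POLR2A normalization. Cultures in serum-free induction medium received duplicate 8-point concentration series, highest 100 uM, for 48 h; DMSO (0.5%) served as baseline.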

Read-out in test [17]: Paternally Expressed 10 (PEG10), PEG10 (gene 23089)
As to the kind of experiment: LTEA_HepaRG_PEG10: Life Technologies and Expression Analysis (LTEA) Assay for Paternally Expressed 10 (PEG10) using HepaRG (AID 2283520).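 As to AC50: differentiated HepaRG human liver cells in serum-free induction medium with 0.5% DMSO; PEG10 transcript by qRT-PCR normalised to ACTB GAPDH and POLR2A.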 The procedure, abridged:
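Human HepaRG cultures are dosed for 48 h across an eight-point half-log series starting at 100 uM, with 0.5% DMSO as vehicle and baseline. Gain or loss of PEG10 transcript is measured by qRT-PCR and fitted in both directions.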

Read-out in test [18]: matrix metalloproteinase-3 (MMP3), MMP3 (gene 4314)
Put plainly: LTEA_HepaRG_MMP3: Life Technologies and Expression Analysis (LTEA) Assay for matrix metalloproteinase-3 (MMP3) using HepaRG (AID 2283519). The procedure, abridged: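 Human liver HepaRG cultures received chemicals (top concentration 100 uM, 0.5% DMSO) for 48 h in duplicate. MMP3 mRNA induction or loss was then assessed via TaqMan qRT-PCR with housekeeping-gene normalisation.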

Molecules are shown by their SMILES. Activity calls are given as the source filed them. The calls were made as follows: active = hit-call score of the fitted dose curve at least 0.9, where 1 is the maximum; inactive = score below 0.9.

Sequence of Hypoxia-inducible factor 1-alpha (Homo sapiens) (Q16665 whole entry, looked up): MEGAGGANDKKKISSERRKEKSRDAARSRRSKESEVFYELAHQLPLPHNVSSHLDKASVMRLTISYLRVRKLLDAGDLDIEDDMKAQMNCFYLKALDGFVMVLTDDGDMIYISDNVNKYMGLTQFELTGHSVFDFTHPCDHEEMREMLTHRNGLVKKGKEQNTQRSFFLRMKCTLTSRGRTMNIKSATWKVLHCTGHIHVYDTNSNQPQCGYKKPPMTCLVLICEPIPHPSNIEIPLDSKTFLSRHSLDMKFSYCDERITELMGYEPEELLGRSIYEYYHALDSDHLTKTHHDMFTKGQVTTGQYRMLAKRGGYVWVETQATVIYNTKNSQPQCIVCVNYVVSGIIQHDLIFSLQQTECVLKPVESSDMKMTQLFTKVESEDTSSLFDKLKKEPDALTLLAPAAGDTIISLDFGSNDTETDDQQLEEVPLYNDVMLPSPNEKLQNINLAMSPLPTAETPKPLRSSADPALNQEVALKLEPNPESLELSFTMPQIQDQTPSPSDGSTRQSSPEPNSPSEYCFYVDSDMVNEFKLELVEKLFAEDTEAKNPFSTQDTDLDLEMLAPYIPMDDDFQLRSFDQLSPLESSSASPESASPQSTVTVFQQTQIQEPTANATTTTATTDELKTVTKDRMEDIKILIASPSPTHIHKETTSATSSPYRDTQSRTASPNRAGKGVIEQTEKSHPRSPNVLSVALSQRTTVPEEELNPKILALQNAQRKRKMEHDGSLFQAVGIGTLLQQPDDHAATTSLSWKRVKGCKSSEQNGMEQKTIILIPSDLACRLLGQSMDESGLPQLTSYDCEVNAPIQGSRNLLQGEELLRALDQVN

On to `Cn1cc(-c2ccccc2)c(=O)c(-c2cccc(C(F)(F)F)c2)c1`, for which the result (in [1]; in test [3]; in test [4]; with HGF (gene 3082); in test [5]; in test [6]) was inactive. Further, the outcome in test [8], in [9], in [10], in test [11], in test [12] and in test [13] was inactive. Also, the outcome is “inactive” in [14]; “inactive” in [15]; “inactive” in test [16]; “inactive” with MYC, MYC (gene 4609). Further, the AC50 in test [2] was 16.3 µM (active); in test [7], 50 µM (active); in test [17], 23.5 µM (active).
On to `CNC(=O)Oc1cccc2c1OC(C)(C)C2`, for which the outcome (in [1]; in test [2]; in test [3]; with HGF (gene 3082); in [5]; in test [6]) was inactive. Moreover, the outcome in test [7], in [8], in test [9], in [10], in [11] and in test [12] was inactive. In addition, the outcome in test [13] was “inactive”; in [14], “inactive”; in test [15], “inactive”; in test [16], “inactive”; in the test with MYC, MYC (gene 4609) it was “inactive”; in test [17], “inactive”. Further, the AC50 in [4] is 38.8 µM (active).
As to `CC(O)CCO` (centres undefined), the result (in [1]; in [2]; in [3]; in test [4]; with HGF (gene 3082); in test [5]) was inactive. In addition, the compound was classed as inactive in test [6], in test [7], in test [8], in test [10], in [11] and in [12]. For the same compound, the outcome was “inactive” in [13]; “inactive” in test [14]; “inactive” in [15]; “inactive” in [16]; “inactive” with MYC, MYC (gene 4609); “inactive” in [17].
`C=CCc1ccc2c(c1)OCO2`: the outcome (in [1]; in [2]; in [3]; in test [4]; with HGF (gene 3082); in test [5]) was inactive. Further, the result in test [6], in test [7], in test [8], in [9], in test [10] and in test [11] was inactive. For the same compound, the outcome was “inactive” in test [12]; “inactive” in [13]; “inactive” in test [14]; “inactive” in test [15]; “inactive” in test [16]; “inactive” with MYC, MYC (gene 4609). In addition, the compound was called inactive in test [18] and in test [17].
For `Clc1ccccc1Cl`, the compound was called inactive (in test [1]; in test [2]; in [3]; in test [4]; with HGF (gene 3082); in test [5]). Moreover, the call in [6], in test [7], in [8], in test [9], in test [10] and in [11] was inactive. For the same compound, the outcome in test [12] was “inactive”; in test [13], “inactive”; in [14] it was “inactive”; in test [15], “inactive”; in [16] it was “inactive”; with MYC, MYC (gene 4609), “inactive”. Further, the outcome in [17] was inactive.
`Cc1ccc(N=C=O)cc1N=C=O`: the call (in test [1]; in test [3]; with HGF (gene 3082); in test [5]; in [9]; in test [10]) was inactive. Also, in test [12], the call was inactive. The AC50 is 30.4 µM (active) in test [2]; 68.7 µM (active) in [4]; 24 µM (active) in [6]; 29.4 µM (active) in [7]; 73.5 µM (active) in test [8]; 23.9 µM (active) in [11]. Moreover, the AC50 in [13] was 50 µM (active); in test [14] it was 3.41 µM (active); in [15], 50 µM (active); in test [16], 27 µM (active); with MYC, MYC (gene 4609) it was 19.3 µM (active); in [17], 12.4 µM (active).

Broadly, the AC50 is the concentration at which the activity in the assay is half-maximal.

The values are drawn from PubChem BioAssay (EPA / NIEHS).
